Measurements reported in ChEMBL document CHEMBL3988442, “University of Dundee, Small-Polar-MMV Screening Library” (2021).

Molecular target: T1, Methionyl-tRNA synthetase, putative (Leishmania donovani (strain BPK282A1)) (UniProt E9BF75)
T1 sequence (whole entry): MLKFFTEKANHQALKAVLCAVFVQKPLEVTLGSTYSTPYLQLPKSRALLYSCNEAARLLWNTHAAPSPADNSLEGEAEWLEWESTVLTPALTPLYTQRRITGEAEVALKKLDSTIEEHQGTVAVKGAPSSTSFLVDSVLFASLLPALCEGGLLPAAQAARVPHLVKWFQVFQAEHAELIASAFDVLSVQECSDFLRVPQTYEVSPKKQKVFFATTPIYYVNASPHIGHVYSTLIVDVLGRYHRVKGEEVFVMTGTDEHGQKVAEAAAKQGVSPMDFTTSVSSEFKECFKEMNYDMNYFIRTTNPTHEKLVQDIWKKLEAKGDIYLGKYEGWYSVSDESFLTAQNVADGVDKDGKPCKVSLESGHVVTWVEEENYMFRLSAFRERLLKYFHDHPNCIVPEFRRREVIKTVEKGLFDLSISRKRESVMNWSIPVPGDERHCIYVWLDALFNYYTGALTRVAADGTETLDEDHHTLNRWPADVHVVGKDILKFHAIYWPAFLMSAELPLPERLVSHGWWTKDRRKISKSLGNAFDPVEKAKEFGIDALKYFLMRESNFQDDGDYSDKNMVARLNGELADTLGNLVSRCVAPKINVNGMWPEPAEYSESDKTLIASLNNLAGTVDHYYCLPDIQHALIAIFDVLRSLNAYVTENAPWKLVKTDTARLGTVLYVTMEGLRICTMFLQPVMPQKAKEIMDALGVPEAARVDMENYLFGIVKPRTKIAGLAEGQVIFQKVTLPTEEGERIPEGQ
Test: Leishmania donovani Methionine tRNA synthetase (LdMetRS):v7. Dose response assay
Format: functional
Parameters: conc 80 nM, time 150 minutes

Q: Which PXC50 (BOTTOM 1.995747486, HILLSLOPE 0.878307732, MAX_EFFECT 82.01754386, TOP 90.74385953) does the source give for `CCNc1nc(Nc2ccc(F)c(F)c2)nc2c1cnn2C` here?
A: 5.04

Q: What about the PXC50 (BOTTOM -0.278671712, HILLSLOPE 0.874738485, MAX_EFFECT 76.33587786, TOP 84.21903162) of the same molecule?
A: 5.21

Q: What about the PXC50 (BOTTOM -9.286701073, HILLSLOPE 0.734415983, MAX_EFFECT 80.15414258, TOP 112.1235893) of the same molecule?
A: 4.93

Q: For `O=C(CCNC(=O)c1ccccc1F)NCCNc1cccnc1`, which PXC50 (MAX_EFFECT 3.623188406) is on record?
A: < 4

Q: And the PXC50 (MAX_EFFECT 4.761904762)?
A: < 4

Q: And the PXC50 (MAX_EFFECT 5.779334501)?
A: < 4

Q: Which PXC50 (BOTTOM 1.026617696, HILLSLOPE 1.297008069, MAX_EFFECT 52.85961872, TOP 100.0) does the source give for `CCc1cc(N[C@@H]2CC[C@@H](N)C2)n2nc(C)c(C)c2n1` here?
A: 4.01

Q: And the PXC50 (BOTTOM 3.147594101, HILLSLOPE 1.2343555, MAX_EFFECT 68.05555556, TOP 100.0)?
A: 4.22

Q: And the PXC50 (BOTTOM 4.251586265, HILLSLOPE 1.063316163, MAX_EFFECT 53.69127517, TOP 100.0)?
A: 4.06

Q: Which results are given for `Cn1ncc2c(NCCS(C)(=O)=O)nc(Nc3ccc(F)c(F)c3)nc21`?
A: PXC50 (MAX_EFFECT 19.95249406): < 4; PXC50 (MAX_EFFECT 30.90128755): < 4; PXC50 (MAX_EFFECT 33.0754352): < 4

Q: Which results are given for `COc1cc(Nc2nc(NCCO)c3cnn(C)c3n2)cc(C(F)(F)F)c1`?
A: PXC50 (MAX_EFFECT 10.13215859): < 4; PXC50 (MAX_EFFECT 10.95041322): < 4; PXC50 (MAX_EFFECT 12.18568665): < 4

Q: For `OCCCNc1nccc(Nc2cccc(F)c2)n1`, which PXC50 (MAX_EFFECT 2.056074766) is on record?
A: < 4

Q: What about the PXC50 (MAX_EFFECT 11.40142518) of the same molecule?
A: < 4

Q: What about the PXC50 (MAX_EFFECT 18.45493562) of the same molecule?
A: < 4

Q: For `NS(=O)(=O)c1ccc(Nc2ncccc2S(N)(=O)=O)cc1`, which PXC50 (MAX_EFFECT 6.072106262) is on record?
A: < 4

Q: What about the PXC50 (MAX_EFFECT 13.21585903) of the same molecule?
A: < 4

Q: What about the PXC50 (MAX_EFFECT 15.90909091) of the same molecule?
A: < 4

Q: How did the PXC50 (MAX_EFFECT 3.50877193) turn out when `COC(=O)c1cnc(Nc2cccc(C(F)(F)F)c2)c(S(N)(=O)=O)c1` was run?
A: < 4

Q: What about the PXC50 (MAX_EFFECT 6.168224299) of the same molecule?
A: < 4

Q: And the PXC50 (MAX_EFFECT 6.615776081)?
A: < 4

Q: With `OCCNc1nc(Nc2ccc(F)c(F)c2)ncc1F` as the molecule, how does the PXC50 (BOTTOM 4.80997506, HILLSLOPE 1.016069871, MAX_EFFECT 75.05938242, TOP 103.871029) read?
A: 4.37

Q: What about the PXC50 (BOTTOM 6.495032966, HILLSLOPE 1.205723909, MAX_EFFECT 75.53648069, TOP 100.0) of the same molecule?
A: 4.33

Q: What about the PXC50 (BOTTOM -1.721460895, HILLSLOPE 0.874564497, MAX_EFFECT 71.96261682, TOP 100.0) of the same molecule?
A: 4.5

Q: Which PXC50 (MAX_EFFECT 29.53020134) does the source give for `Cc1cnn(CC2CN(Cc3nc(C)c4ccccc4n3)CCO2)c1` (centres undefined) here?
A: < 4

Q: What about the PXC50 (MAX_EFFECT 39.58333333) of the same molecule?
A: < 4

Q: What about the PXC50 (MAX_EFFECT 44.19410745) of the same molecule?
A: < 4

Q: With `Cc1cc(C)n(C2CN(CC(=O)N(C)Cc3cnn(C)c3)C2)n1` as the molecule, how does the PXC50 (BOTTOM 1.685263138, HILLSLOPE 1.431243041, MAX_EFFECT 59.07590759, TOP 100.0) read?
A: 4.06

Q: And the PXC50 (MAX_EFFECT 33.33333333)?
A: < 4

Q: What about the PXC50 (MAX_EFFECT 44.80286738) of the same molecule?
A: < 4

Q: What does the source list for `CC(C)CCNc1nnc(C(C)C)s1`?
A: PXC50 (MAX_EFFECT 4.081632653): < 4; PXC50 (MAX_EFFECT 6.479859895): < 4; PXC50 (MAX_EFFECT 7.971014493): < 4

Q: Which PXC50 (BOTTOM 1.581546444, HILLSLOPE 1.045254628, MAX_EFFECT 85.66037736, TOP 91.59899261) does the source give for `Cn1ncc2c(NCC(F)F)nc(Nc3ccc(F)c(F)c3)nc21` here?
A: 5.09

Q: What about the PXC50 (BOTTOM 2.845790401, HILLSLOPE 0.765565912, MAX_EFFECT 91.60305344, TOP 108.0932569) of the same molecule?
A: 4.86

Q: And the PXC50 (BOTTOM 5.50929664, HILLSLOPE 0.80038345, MAX_EFFECT 90.35087719, TOP 108.0671509)?
A: 4.81

Q: With `N[C@@H]1c2ccccc2C2(CCN(c3cnc4ccccc4n3)CC2)[C@H]1O` as the molecule, how does the PXC50 (BOTTOM 0.263751901, HILLSLOPE 1.516790173, MAX_EFFECT 51.81975737, TOP 100.0) read?
A: 4.02

Q: And the PXC50 (BOTTOM -0.439515819, HILLSLOPE 1.13741317, MAX_EFFECT 66.44295302, TOP 100.0)?
A: 4.24

Q: What about the PXC50 (BOTTOM -1.864115217, HILLSLOPE 1.086184415, MAX_EFFECT 68.05555556, TOP 100.0) of the same molecule?
A: 4.32

Q: Which results are given for `OCCNc1nc(Nc2ccc(F)c(F)c2)nc2[nH]ncc12`?
A: PXC50 (BOTTOM 3.46805435, HILLSLOPE 2.296919563, MAX_EFFECT 68.49315068, TOP 65.56498053): 5.11; PXC50 (BOTTOM 8.366568489, HILLSLOPE 1.390922894, MAX_EFFECT 66.79316888, TOP 71.6605159): 5.22; PXC50 (BOTTOM -5.242433447, HILLSLOPE 1.269255479, MAX_EFFECT 62.45283019, TOP 64.77487353): 5.31

Q: For `COCCNc1cc(-c2ccccc2CCN)c2cc[nH]c2n1`, which PXC50 (BOTTOM -0.0153, HILLSLOPE 1.167622452, MAX_EFFECT 63.88888889, TOP 100.0) is on record?
A: 4.2

Q: What about the PXC50 (MAX_EFFECT 46.30872483) of the same molecule?
A: < 4

Q: What about the PXC50 (MAX_EFFECT 46.96707106) of the same molecule?
A: < 4

Q: What does the source list for `Cc1cnn(CCNCc2c(C)nn(-c3ccccc3)c2C)c1`?
A: PXC50 (MAX_EFFECT 6.52173913): < 4; PXC50 (MAX_EFFECT 6.802721088): < 4; PXC50 (MAX_EFFECT 12.78458844): < 4

Q: What does the source list for `Cn1ncc2c(NC(CO)CO)nc(Nc3ccc(F)c(F)c3)nc21`?
A: PXC50 (BOTTOM 0.0, HILLSLOPE 0.771628136, MAX_EFFECT 78.30188679, TOP 92.57465731): 4.94; PXC50 (BOTTOM 5.639474755, HILLSLOPE 1.325747432, MAX_EFFECT 80.3652968, TOP 81.67018871): 4.98; PXC50 (BOTTOM 7.610636653, HILLSLOPE 1.121965033, MAX_EFFECT 79.69639469, TOP 86.15604804): 4.98
